# Data as given in ChEMBL document CHEMBL2218924, “A broad activity screen in support of a chemogenomic map for kinase signalling research and drug discovery” (Biochem J, 2013).
# Biological target: Death-associated protein kinase 1 (Homo sapiens) (UniProt P53355)
# Details: at 1 µM
# Chain of Death-associated protein kinase 1 (Homo sapiens) (P53355 whole entry, looked up): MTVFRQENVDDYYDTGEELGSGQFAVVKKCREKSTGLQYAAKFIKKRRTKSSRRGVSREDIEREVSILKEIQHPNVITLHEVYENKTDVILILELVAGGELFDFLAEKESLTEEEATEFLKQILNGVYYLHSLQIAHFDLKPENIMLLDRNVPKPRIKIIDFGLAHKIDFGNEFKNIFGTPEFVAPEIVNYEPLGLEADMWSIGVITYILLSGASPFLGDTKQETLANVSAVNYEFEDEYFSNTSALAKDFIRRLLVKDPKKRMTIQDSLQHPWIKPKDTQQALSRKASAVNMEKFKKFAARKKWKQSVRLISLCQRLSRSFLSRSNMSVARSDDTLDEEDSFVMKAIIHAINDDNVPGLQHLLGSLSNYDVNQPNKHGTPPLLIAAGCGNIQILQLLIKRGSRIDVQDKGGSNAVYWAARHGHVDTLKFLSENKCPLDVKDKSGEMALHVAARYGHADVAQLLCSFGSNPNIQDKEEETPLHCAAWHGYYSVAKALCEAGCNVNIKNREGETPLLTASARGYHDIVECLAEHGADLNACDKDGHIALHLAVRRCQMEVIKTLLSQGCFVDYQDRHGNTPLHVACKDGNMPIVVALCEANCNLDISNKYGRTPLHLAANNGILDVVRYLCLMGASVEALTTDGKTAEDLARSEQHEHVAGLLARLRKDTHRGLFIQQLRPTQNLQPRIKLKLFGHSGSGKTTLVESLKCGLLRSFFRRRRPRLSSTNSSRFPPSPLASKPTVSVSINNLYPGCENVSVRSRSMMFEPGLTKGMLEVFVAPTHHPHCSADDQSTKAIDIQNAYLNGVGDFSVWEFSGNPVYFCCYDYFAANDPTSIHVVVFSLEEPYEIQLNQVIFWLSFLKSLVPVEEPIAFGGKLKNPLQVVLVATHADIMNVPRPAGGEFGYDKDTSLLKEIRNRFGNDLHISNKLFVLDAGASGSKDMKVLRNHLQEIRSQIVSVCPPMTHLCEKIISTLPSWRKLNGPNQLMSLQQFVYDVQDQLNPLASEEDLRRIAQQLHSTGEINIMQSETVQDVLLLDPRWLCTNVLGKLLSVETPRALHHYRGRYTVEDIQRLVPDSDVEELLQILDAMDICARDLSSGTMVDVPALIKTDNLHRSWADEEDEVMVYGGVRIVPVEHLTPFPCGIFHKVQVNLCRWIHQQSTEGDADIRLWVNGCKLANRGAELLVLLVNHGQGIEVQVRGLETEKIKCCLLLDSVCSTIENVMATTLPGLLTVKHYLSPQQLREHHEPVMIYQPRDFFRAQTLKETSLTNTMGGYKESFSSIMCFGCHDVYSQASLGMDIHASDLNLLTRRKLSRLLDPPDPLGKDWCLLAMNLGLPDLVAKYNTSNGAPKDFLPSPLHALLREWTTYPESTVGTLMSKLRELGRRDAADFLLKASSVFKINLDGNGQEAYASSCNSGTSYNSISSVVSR
row,SMILES,residual activity [%]
1,COc1cc2ncnc(Nc3cccc(Cl)c3)c2cc1OC,104
2,Oc1ccc(-c2nc(-c3ccc(F)cc3)c(-c3ccncc3)[nH]2)cc1,92
3,CO[C@H]1C[C@@H]2CC[C@@H](C)[C@@](O)(O2)C(=O)C(=O)N2CCCC[C@H]2C(=O)O[C@H]([C@H](C)C[C@@H]2CC[C@@H](O)[C@H](OC)C2)CC(=O)[C@H](C)/C=C(\C)[C@@H](O)[C@@H](OC)C(=O)[C@H](C)C[C@H](C)/C=C/C=C/C=C/1C,95
4,Cn1cnc2cc3c(Nc4cccc(Br)c4)ncnc3cc21,94
5,Cc1nc2cc3nc(-c4cccs4)cnc3cc2n1C,94
6,Fc1ccc(-c2nc3n(c2-c2ccncc2)CCS3)cc1,85
7,NC(=O)Nc1sc(-c2ccc(F)cc2)cc1C(N)=O,83
